# Measurements published in PubChem BioAssay AID624246 (National Center for Advancing Translational Sciences (NCATS), 2012).
# Among all 370,000 compounds or so, about 100 (0.027%) were called active. Calls follow the shape of the dose curve; as a rule, active = well fitted inhibition curve with a large enough effect in the polarisation, with a control signal flat; inconclusive = small, poorly fitted or top-dose-only effect, or effect the other way, or a change in a side signal; inactive = no such curve, though single readings can be large or run the other way; the % refers to the polarisation. The full list was thinned out, with actives kept by preference.
# Biological target: Transcriptional regulator ERG (Homo sapiens) (UniProt P11308)
# Sequence (P11308 whole entry, looked up): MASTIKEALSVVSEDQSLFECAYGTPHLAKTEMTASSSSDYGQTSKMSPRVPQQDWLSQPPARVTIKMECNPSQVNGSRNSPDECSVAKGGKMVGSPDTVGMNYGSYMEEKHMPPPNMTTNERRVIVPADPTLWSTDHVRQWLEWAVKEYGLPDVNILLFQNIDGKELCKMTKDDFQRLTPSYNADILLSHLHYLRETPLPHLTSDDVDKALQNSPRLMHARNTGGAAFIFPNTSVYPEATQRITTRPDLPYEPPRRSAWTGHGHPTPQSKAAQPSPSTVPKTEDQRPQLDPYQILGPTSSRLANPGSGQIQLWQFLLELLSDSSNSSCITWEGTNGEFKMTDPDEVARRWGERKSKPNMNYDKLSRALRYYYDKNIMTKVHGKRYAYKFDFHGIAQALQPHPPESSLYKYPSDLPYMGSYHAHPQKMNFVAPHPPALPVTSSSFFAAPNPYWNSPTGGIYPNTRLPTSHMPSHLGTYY
# Assay: qHTS for Small Molecule Inhibitors of the ERG Ets/DNA interaction; as to FP activity, negative = inhibition: % of control where 0% means no effect
# Conditions: fluorescence polarization, His-ERG Ets domain / labelled DNA; series mostly up to 76.9 µM; FP activity, negative = inhibition: at the top concentration
# From the text: The Ets family of proteins is a family of ~30 conserved transcription factors defined by the presence of an ~85 amino acid domain referred to as the Ets domain, which mediates sequence-specific DNA binding to a core DNA element GGAA/T.The Ets family member ERG has been linked to several neoplasms. […] More extensive studies of the effects of over-expression of ERG in prostate cells have recently been carried out and have shown that over-expression of ERG results in increased invasion. […] We will carry out a high throughout screen to identify inhibitors of the interaction between ERG and DNA using a fluorescence polarization (FP) assay with a His-tagged ERG Ets domain and fluorescently-labeled DNA probes to develop small molecule inhibitors of this interaction as probes to test this hypothesis and lay the groundwork for the development of targeted therapies against ERG. NIH Molecular Libraries Probe Production Network [MLPCN] NIH Chemical Genomics Center [NCGC] Grant: NS066464 PI Name: John Bushweller, University of Virgina
# 1.5 ul of protein solution (1 uM ERG domain in 300mM KCl, 50mM Tris-HCl, 1mM EDTA, 1mM DTT, pH 7.5); 20 nl Control plate and compound library plate; 1.5 ul mixture of 5 nM Fluorescein-DNA and 100nM Texas-615-DNA solution in same buffer as above solution; measure fluorescence polarization sequentially for fluorescein (Excitation = 480 nm, Emission = 535s, 535p nm) and Texas red (Excitation = 555 nm, Emission = 632s, 632p nm).
# Potency is read from the fitted curve at half-maximal effect.
Compound,"FP activity, negative = inhibition",Potency
CCS(=O)(=O)N1CCC(n2c(C)nc3cccnc32)CC1,-0.342% (inactive),–
CCOc1ccccc1C(=O)NCc1ccc2c(c1)CCN2C(=O)c1ccc(F)cc1,-0.811% (inactive),–
Cc1nc(SCC(=O)Nc2ccc(C(=O)O)cc2)n[nH]1,3.12% (inactive),–
O=C(NCCCO)C(=O)Nc1c2c(nn1-c1ccccc1)CSC2,6.72% (inactive),–
Cc1ccc(C(=O)N2CCc3cc(CNC(=O)c4ccc(Br)cc4)ccc32)cc1,0.293% (inactive),–
Cc1cccc(NC(=O)CSc2nnc(CNC(=O)c3cccc(C)c3)n2-c2ccccc2)c1,4.19% (inactive),–
COc1ccc(NC(=O)CSc2nccn2C2CCCC2)cc1OC,-5.84% (inactive),–
CC(=O)Nc1ccc(NC(=O)CCCc2nc(-c3ccc(C(C)(C)C)cc3)no2)cc1,3.14% (inactive),–
Cc1cc(C(=O)Nc2cccc(C(F)(F)F)c2)c2c(C)nn(-c3cccc(F)c3)c2n1,16.8% (inactive),–
CCc1ccc(NS(=O)(=O)c2ccc3[nH]cc(C(=O)NCCc4cccc(C)c4)c(=O)c3c2)cc1,-8.63% (inactive),–
COc1ccc(CCNC(=O)c2ccc(-n3c(C)cc4c3CCCC4)cc2)cc1OC,-3.33% (inactive),–
CCC(=O)N1CCc2cc(S(=O)(=O)NCCC(=O)Nc3cccc(C)c3C)ccc21,-8.47% (inactive),–
COc1ccc(-c2cccc(NS(=O)(=O)c3cc(C)c(OC)c(C)c3C)c2)nn1,-0.101% (inactive),–
COc1ccc(OC)c(CNC(=O)Cn2nc(C)c3c(C)n(-c4ccccc4)nc3c2=O)c1,3.15% (inactive),–
CCCN1C(=O)C(O)(CC(=O)c2ccc(CC)cc2)c2cc(Br)ccc21 (centres undefined),6.2% (inactive),–
Cc1nn(CC(=O)O)c(=O)c2cc3cc(F)ccc3n12,-2.51% (inactive),–
CCCn1c2ccccc2c2cnn(CC(=O)N3CCCC(C(=O)OCC)C3)c(=O)c21 (centres undefined),1.31% (inactive),–
CCc1nnc2c3ccccc3nc(N3CCN(c4ccc(C)cc4C)CC3)n12,-1.84% (inactive),–
CC(C)Cn1c(=O)c2ccccc2n2c(CCC(=O)N3CCN(c4cccc(Cl)c4)CC3)nnc12,1.77% (inactive),–
Cc1cc(O)c(C(c2ccccc2)N2CCN(c3ccccc3F)CC2)c(=O)n1Cc1ccco1 (centres undefined),-1.43% (inactive),–
Cc1ccc(NC(=O)CSc2nc3ccccc3c3nc(CCn4cncc4C)nn23)cc1F,-3.62% (inactive),–
CCOc1cccc(C(=O)Nc2nnc(S(=O)(=O)N(C)c3ccc(C)cc3)s2)c1,0.655% (inactive),–
CCOc1ccccc1NC(=O)CN1CCN(S(=O)(=O)c2ccc(Br)cc2)CC1,2.57% (inactive),–
CSc1nc(Nc2ccc(F)cc2)cc(-c2ccccc2)n1,2.27% (inactive),–

Compound,"FP activity, negative = inhibition",Potency
COc1ccc(CCNC(=O)c2ccc(CSCc3ccc(C)cc3)o2)cc1OC,-0.298% (inactive),–
CC1=C(C(=O)N2CCN(c3cccc(C(F)(F)F)c3)CC2)C2(CCCCC2)OC1=O,8.81% (inactive),–
Cc1ccc(-n2ncc(C(=O)N(C)Cc3ccccc3)c2-n2cccc2)cc1,-2.68% (inactive),–
O=C(NC1CC(=O)N(c2ccc(F)cc2)C1)c1cccs1 (centres undefined),-14.7% (inactive),–
Cc1cc(C)cc(OCC(=O)Nc2nc(-c3ccc(F)cc3)ns2)c1,-4.35% (inactive),–
COc1cccc2c1C(=O)c1c(O)c3c(c(O)c1C2=O)CC(O)(C(C)=NNC(=O)c1ccc(Cl)c(Cl)c1)CC3OC1CC(N)C(O)C(C)O1 (centres undefined),–,2.51 µM (active)
Cc1nnc(NC(=O)CSc2nc3c([nH]c4ccccc43)c(=O)n2-c2cccc(Cl)c2)s1,-4.44% (inactive),–
Cc1ccc(-c2cn3c(n2)sc2cc(C(=O)NCc4cccs4)ccc23)c(C)c1,1.59% (inactive),–
COc1ccc(-c2nc(CS(=O)CC(=O)NCc3cccnc3)c(C)o2)cc1OC (centres undefined),2.92% (inactive),–
COc1ccc(C(=O)NCC(c2ccc(N(C)C)cc2)N2CCc3ccccc32)c(OC)c1 (centres undefined),2.3% (inactive),–
CC(C)c1ccc(NC(=O)CN(C)S(=O)(=O)c2ccc3c(c2)c(=O)n(C)c(=O)n3C)cc1,2.26% (inactive),–
COc1ccc(OC)c(CNC(=O)CN2C(=O)CCn3nc(-c4cn(C)c5ccccc45)cc32)c1,-3.27% (inactive),–
COC(=O)c1ccc(NC(=O)c2cnn(-c3ccc(Cl)cc3)c2C2CCN(C(=O)OC(C)(C)C)CC2)cc1,2.85% (inactive),–
CC(=O)Nc1cccc(NC(=O)CSc2nccn2Cc2ccc3c(c2)OCO3)c1,3.24% (inactive),–
CCN(CCCNC(=O)Cn1ncc2c3ccccc3n(C)c2c1=O)Cc1ccccc1,-2.87% (inactive),–
Cc1cc(C)nc(NS(=O)(=O)c2ccc(NC(=O)c3cc(=O)c4ccc(C)c(C)c4o3)cc2)n1,5.27% (inactive),–
CCC1=Nc2cc(C(=O)NCCCOC(C)C)ccc2Sc2ccc(C)cc21,-0.0425% (inactive),–
Cc1ccc(OCCSc2nc(C)c(Cc3ccccc3)c(=O)[nH]2)cc1,1.16% (inactive),–
CCCn1c(NCc2ccccc2F)nc2ccccc21,-2.58% (inactive),–
COc1ccc(CNC(=O)CS(=O)Cc2nc(-c3cccc(C)c3)oc2C)cc1 (centres undefined),7.27% (inactive),–
CCOc1ccc(OCC)c(NC(=O)CN(c2ccc(C)cc2)S(=O)(=O)c2c(C)n[nH]c2C)c1,0.183% (inactive),–
Cc1ccc(C(=O)Nc2ccc3[nH]c(=O)c(=O)[nH]c3c2)cc1,10.2% (inactive),–
COc1ccc(-c2nc(CN3CCC(C(=O)NCCN(CC(C)C)CC(C)C)CC3)c(C)o2)cc1OC,4.85% (inactive),–
COc1ccccc1CNC(=O)c1ccccc1NC(=O)c1nsc2ccccc12,0.107% (inactive),–

Compound,"FP activity, negative = inhibition",Potency
CCCCc1nn2c(=O)cc(COC(=O)c3ccc(NC(=O)c4ccccc4C)cc3)nc2s1,-6.35% (inactive),–
Cc1cc(C)cc(OCC(=O)Nc2ccc(N3CCOCC3)cc2N2CCOCC2)c1,–,28.2 µM (active)
CCCN1CCc2nc(N3CCN(C)CC3)ncc2C1,1.55% (inactive),–
Cc1nnc(N2CCC(C(=O)Nc3ccc(F)cc3)CC2)c2nn(-c3ccc(Cl)cc3)c(C)c12,4.61% (inactive),–
CCOC(=O)c1ccccc1NC(=O)c1nn(-c2ccc(OC)c(Cl)c2)c(=O)c2c1c1ccccc1n2C,-3.65% (inactive),–
CCOC(=O)c1c(NC(=O)/C=C/c2ccc(OC)cc2)sc2c1CCC(C)C2 (centres undefined),2.55% (inactive),–
COc1cc(NC(=O)CCn2nc(C)cc2C)cc(OC)c1OC,5.03% (inactive),–
O=C(CNC(=O)c1ccco1)OCC(=O)c1ccccc1,-7.95% (inactive),–
O=C(CSc1oc(-c2ccco2)nc1S(=O)(=O)c1ccc(Cl)cc1)c1ccccc1,5.44% (inactive),–
CCc1ccc(CN(Cc2ccco2)C(=O)c2ccccc2Cl)cc1,1.74% (inactive),–
COc1ccc(OCC(=O)Nc2cccc(C(=O)OCc3cc(=O)n4nc(C)sc4n3)c2)cc1,-16% (inactive),–
O=C(CC1N=C2c3ccccc3N=C(SCc3ccc(F)cc3)N2C1=O)NCc1cccs1 (centres undefined),10.7% (inactive),–
CCCn1c2ccccc2c2cnn(CC(=O)N(C)c3ccccc3CC)c(=O)c21,-8.81% (inactive),–
CC(C)CCNC(=O)CSc1nc2ccccc2nc1Cc1ccc(Cl)cc1,-16.9% (inactive),–
C/C(CC(=O)NC(C)(C)C)=N\NC(=O)c1ccco1,3.01% (inactive),–
CCc1ccccc1N(C)C(=O)C1CCCN(c2ncnc3onc(-c4ccc(F)cc4)c23)C1 (centres undefined),-3.47% (inactive),–
CC(=O)Nc1ccc(NC(=O)CSc2nnc3c4cc(Br)ccc4n(C)c3n2)cc1,0.14% (inactive),–
O=C(CSc1nc(=O)[nH]c2c1CCCC2)Nc1cc(C(F)(F)F)ccc1Cl,-2.51% (inactive),–
Cc1cccc(C(=O)Nc2ccc(-c3nc4ncccc4o3)cc2C)c1,-3.97% (inactive),–
O=C1CN(C(=O)Nc2ccccc2C(F)(F)F)C(c2ccccc2)c2c(sc3c2CCCC3)N1 (centres undefined),6.74% (inactive),–
O=C(CN1CCN(Cc2ccc(Cl)cc2)C1=O)NCc1ccc(F)cc1,5.89% (inactive),–
Cc1cccc(NC(c2cccc(F)c2)c2ccc3ccc(C)nc3c2O)n1 (centres undefined),-6.48% (inactive),–
Cc1nn2c(=O)cc(COC(=O)CNC(=O)c3ccc(F)cc3)nc2s1,-9.84% (inactive),–
Cc1cc(N2CCCC2)ccc1NC(=O)COc1ccc(Cl)cc1,47.5% (inactive),–

Compound,"FP activity, negative = inhibition",Potency
Cc1ccc(NC(=O)c2nc(S(=O)(=O)Cc3cccc(C)c3)ncc2Cl)cc1,1.14% (inactive),–
Cc1ccc(Cn2c(CNC(=O)Cc3cccc(C)c3)nc3cccnc32)cc1,-4.25% (inactive),–
COc1cccc(Cn2c(SCc3ccc(C(=O)N4CCCCC4)cc3)nc3ccncc32)c1,-1.17% (inactive),–
O=C(NCc1ccccc1Cl)C1=Cc2cc(Br)ccc2OC1,3.13% (inactive),–
COc1ccc(NC(C)=O)cc1NC(=O)CN1CCN(c2ccc(F)cc2)CC1,2.77% (inactive),–
Cc1cc(C)c(NC(=O)CN2C(=O)c3cccnc3Oc3ccc(Cl)cc32)c(C)c1,2.19% (inactive),–
CCOC(=O)c1cc2c(=O)n3ccccc3nc2n(CCCOC)c1=NC(=O)C(C)(C)Oc1ccc(Cl)cc1,-23.1% (inactive),–
CCN(CC)CCNC(=O)CN1N=C(c2ccc(OC)cc2)CCC1=O,-3.32% (inactive),–
Cc1ccccc1-c1nc2scc(CCNC(=O)C(=O)Nc3ccc(F)cc3F)n2n1,-7.04% (inactive),–
COc1cccc(-c2nc(CS(=O)(=O)CC(=O)N3CCN(c4cc(C)ccc4C)CC3)c(C)o2)c1,12.5% (inactive),–
COc1ncnc2c1N=C1CC(C)(C)CC(N)=C1S2,–,35.5 µM (active)
CCN(CCCNC(=O)c1cc(Nc2ccc(OC)cc2)nc2ccccc12)c1cccc(C)c1,11.4% (inactive),–
CCN(CC)CCCC(C)n1c2nc(=O)[nH]c(=O)c-2nc2cc(Cl)ccc21 (centres undefined),–,35.5 µM (active)
Cc1sc(C2C(C#N)=C(N)N(c3cccc(Cl)c3)C3=C2C(=O)CCC3)cc1CN1CCOCC1 (centres undefined),-0.155% (inactive),–
CCCc1nn2c(=O)cc(COC(=O)c3ccc(NC(=O)COc4ccc(F)cc4)cc3)nc2s1,3.44% (inactive),–
Cc1ccc(C)c(N2CCN(C(=O)Cn3ncc4c(=O)oc5ccc(C)cc5c43)CC2)c1,-2.21% (inactive),–
COc1ccc(-c2nc(CS(=O)CC(=O)NCc3ccccn3)c(C)o2)cc1 (centres undefined),–,35.5 µM (active)
Cc1ccc(N2CC(NC(=O)Cc3cccs3)CC2=O)cc1 (centres undefined),-1.63% (inactive),–
CC(C)c1ccc(OCC(=O)N(Cc2ccc(N(C)C)cc2)C2CCS(=O)(=O)C2)cc1 (centres undefined),-0.0046% (inactive),–
CCOc1ccc(C(=O)/C=C/c2cn(CC(O)CN3CCCCCC3)c3ccccc23)cc1 (centres undefined),-4.97% (inactive),–
CC(=O)c1c(C)n(S(=O)(=O)c2ccc(Cl)cc2)c2ccc(NS(=O)(=O)c3ccc(Cl)cc3)cc12,-4.05% (inactive),–
Cc1nnc(SCc2cc(=O)c3cc(F)ccc3[nH]2)n1C,-0.734% (inactive),–
